Measured values reported in PubChem BioAssay AID1619 (SRMLSC, 2009).
The whole screen tested about 220,000 compounds, of which about 830 (0.38%) were called active.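 Rule for the calls: active = compound inhibiting the enzyme by more than half at any dose during confirmatory dose-response retesting; inconclusive = strong single-dose inhibitors picked by rank but not retested; inactive = the rest.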 The list is a sample of the results. Results with a measured potency or affinity are listed apart.

molecular target: Leucine aminopeptidase (Plasmodium falciparum (isolate 3D7)) (UniProt Q8IL11); experiment: P. falciparum M17LAP inhibitors, primary screen, biochemical, fluorogenic H-Leu-NHMec substrate, 1536-well (AID 1619); settings: recombinant M17LAP, H-Leu-NHMec fluorogenic kinetic assay; at 30 µM; stronger effect = higher value;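 note: plate controls were full reaction with DMSO carrier for no effect and no enzyme background for full effect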
Sequence (Q8IL11 whole entry, looked up): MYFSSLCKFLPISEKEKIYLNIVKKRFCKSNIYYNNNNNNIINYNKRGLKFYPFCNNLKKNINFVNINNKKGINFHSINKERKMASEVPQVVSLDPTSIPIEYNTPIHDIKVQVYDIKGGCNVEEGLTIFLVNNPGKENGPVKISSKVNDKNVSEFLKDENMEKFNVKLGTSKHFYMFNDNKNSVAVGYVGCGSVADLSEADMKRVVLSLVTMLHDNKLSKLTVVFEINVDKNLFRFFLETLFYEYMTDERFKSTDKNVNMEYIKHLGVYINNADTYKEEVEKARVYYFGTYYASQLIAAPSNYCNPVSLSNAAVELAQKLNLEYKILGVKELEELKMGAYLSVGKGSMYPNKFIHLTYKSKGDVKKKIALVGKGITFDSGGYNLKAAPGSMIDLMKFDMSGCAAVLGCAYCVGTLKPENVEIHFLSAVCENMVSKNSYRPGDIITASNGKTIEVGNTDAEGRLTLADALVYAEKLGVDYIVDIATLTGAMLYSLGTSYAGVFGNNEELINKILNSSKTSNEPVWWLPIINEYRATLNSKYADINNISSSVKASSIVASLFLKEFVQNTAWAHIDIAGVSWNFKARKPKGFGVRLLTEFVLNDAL

inhibition, inactive:
CNC(=O)c1c2c(nc3ccc(Br)cc13)CCCC2 -4.18%, Cc1nnc(SCC(=O)Nc2ccc3c4c(cccc24)CC3)n1C 0.6%, COc1ccc(-n2c(SCC(=O)Nc3cccc4ccccc34)nc(O)cc2=O)cc1 -2.11%, O=C(CSc1nc2ccccc2c(=O)n1-c1ccc(F)cc1)Nc1ccc2c(c1)CCC2 13.5%, Cc1cccc(OCC(=O)Nc2ccc3c4c(cccc24)CC3)c1C 6.88%, Cc1ccc(-n2c(SCC(=O)Nc3ccc4c5c(cccc35)CC4)nc(O)c(C)c2=O)cc1 39%, Cc1ccc(-n2c(SCC(=O)Nc3ccc4c5c(cccc35)CC4)nc(O)cc2=O)cc1 26.7%, Cc1ccccc1Cn1nc(C)c(NC(=O)C2c3ccccc3Oc3ccccc32)c1C -14%, CCN(CC)C(=O)c1ccc(-c2nnc(OC)c3ccccc23)cc1 -4.54%, COC(=O)c1c(-c2cccs2)csc1NC(=O)c1cccnc1 15.9%, CCCn1c(SCC(=O)N2c3ccccc3Sc3ccccc32)nc2ccccc21 -2.24%, CC1CCCCN1Cc1c(C#N)c2ccccc2n1C (stereo not given) -2.84%, Cc1nnc(SCC2=C(C(=O)O)N3C(=O)C(NC(=O)Cn4nc(C(F)F)cc4C)C3SC2)s1 (stereo not given) 47.7%, Cc1c(Cl)c(C(F)F)nn1CC(=O)NC1C(=O)N2C(C(=O)O)=C(CSc3nnnn3C)CSC12 (stereo not given) 11.3%, O=C(Nc1ccc(Oc2cccc3ccccc23)cc1)c1ccco1 -4.51%, CCN1C(=O)CC(N2CCN(c3ccc(C(=O)c4ccncc4)cc3)CC2)C1=O (stereo not given) 31.2%, CC(=O)NC(C(=O)OCC(=O)N(c1ccccc1)c1ccccc1)C(C)C (stereo not given) 0.51%, Cc1cc(N2CCCC2)ccc1/C=C1\NC(=S)N(C)C1=O -1.37%, Cc1cc(N2CCCC2)ccc1/C=C1/C(=O)N(C)C(=S)N1C 1.26%, COc1cc2c(cc1OC)C(C(=O)N1CCCCC1)C(c1ccccc1F)N(C)C2=O (stereo not given) 2.89%, S=c1cnc2ccccc2[nH]1 6.02%, N#CCCn1cc(C(=O)N2CCCCC2)c(-c2cccc([N+](=O)[O-])c2)n1 4.89%, CC1(C)CC(=O)C(C(C2=C(O)CC(C)(C)CC2=O)c2ccc(Cl)c([N+](=O)[O-])c2)C(=O)C1 (stereo not given) 7.5%, CN(C)/C=N/c1sc2c(c1C#N)CCCC2 0.79%, CN(C)/C=N/c1sc2c(c1C#N)CCCCC2 5.07%
